Experimental findings from PubChem BioAssay (NCATS) are described below.

For experiment [1], the target named is Lysosomal acid glucosylceramidase (Homo sapiens) (UniProt P04062). The experiment is described as follows: Glucocerebrosidase-p2 (AID 348; in the data active means potency below about 10 µM; further: potency means the concentration at half of the fitted maximal effect). As to conditions: purified GBA, blue fluorogenic substrate, 40 min. The gist of the method:
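Compounds titrated from 0.6 nM upwards against 0.2 nM enzyme in pH 5.9 citric acid/KH2PO4, taurocholate, tween-20; blue fluorogenic substrate 80 uM, 40 min room temperature, stopped and read Ex 365/Em 440 for AC50.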

A short description of experiment [2]: AP1 Signaling Pathway (AID 357; active means well fitted curve in either direction with a large enough effect, not every such curve was filed as active; further: on the % scale 0 is the no-effect control and ±100 the full control effect). Conditions: ME-180 AP-1-bla reporter, EGF-induced, beta-lactamase ratio, 5 h; at 7.69 µM (top of the series) unless noted. In outline:
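ME-180 cells with beta-lactamase reporter under AP-1 response element, stimulated with EC50 EGF; compounds tested in titration series, 5 h at 37 °C. CCF4 substrate added 2.5 h at room temperature; 460/530 nm emission ratio gave %activity and AC50.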

A short description of experiment [3]: NFAT Signaling Pathway (AID 444; active means well fitted curve in either direction with a large enough effect, not every such curve was filed as active;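 further: carbachol stimulus at about its EC50 of 1 µM final; on the % scale 0 is the no-effect control and ±100 the full control effect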). Conditions: Jurkat NFAT-bla M1, carbachol, beta-lactamase ratio, 5 h; at 7.69 µM (top of the series) unless noted. The gist of the method:
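Jurkat cells carrying an NFAT-driven β-lactamase reporter and co-transfected muscarinic M1 receptor were treated with compound plus carbachol (1 uM final, an EC50 level) for 5 h at 37 °C. CCF4 loading followed for 1 h at RT; 460/530 nm ratio gave %activity.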

The target in experiment [4] is Glucocorticoid receptor (Homo sapiens) (UniProt P04150). The experiment is described as follows: GR-GFP Redistribution (AID 450;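 active means compounds whose dose series gives a full or clear partial fitted curve of increased nuclear translocation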; further: potency means the concentration at half of the fitted maximal effect). As to conditions: U2OS GR-GFP nuclear translocation, laser cytometry, 2 h.
Experiment [5] has the same target. The experiment in a line: GR-EFC Redistribution (AID 451; calls by dose curve; further: potency means the concentration at half of the fitted maximal effect). Conditions: CHO-K1 GR-EFC translocation, beta-gal luminescence, 2 h. The gist of the method: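 CHO-K1 cells stably expressing nuclear-localized β-gal enzyme acceptor and GR fused C-terminally to the enzyme donor fragment; ligand-driven nuclear translocation restores β-gal by complementation. Compounds titrated up to 46 uM final, 2 h at 37 °C; luminescence read.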

Experiment [6] concerns the target Mitogen-activated protein kinase 10 (Mus musculus) (UniProt Q61831). The experiment is described as follows: JNK3 AlphaScreen Assay (AID 530; active means well fitted curve in either direction with a large enough effect, not every such curve was filed as active;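 further: kinase came from lysate of stimulated human HepG2 cells; signal reports phosphorylation of biotinylated GST-cJun 1-79 at Ser73 with 10 µM ATP; on the % scale 0 is the no-effect control and ±100 the full control effect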). As to conditions: JNK3 lysate, c-Jun phosphorylation; series mostly up to 57.1 µM. In outline:
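JNK3 came from HepG2 lysates pre-activated with IL-1beta and TNF-alpha and phosphorylated biotinylated GST-cJun (1-79) at 10 uM ATP, pH 7.6, room temperature. Compounds were titrated. AlphaScreen signal used anti-phospho-cJun (Ser73) antibody.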
(In general: Alpha assays give light when donor and acceptor beads are brought close together.)

Experiment [7] deals with 3',5'-cyclic-AMP phosphodiesterase 4B (Homo sapiens) (UniProt Q07343). The experiment is described as follows: qHTS Assay for Inhibitors of PDE-IV (AID 607; active means well fitted activation curve with a large enough effect in the main read-out, with a control signal flat, not every such curve was filed as active; further: % of control where 0% means no effect). Conditions: HEK293 ACTOne CNG channel cells, membrane potential fluorescence; series mostly up to 22.9 µM. The gist of the method: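 Cell-based read-out of cAMP via a modified cyclic nucleotide-gated channel and membrane potential dye (535/590 nm) in HEK293 cells expressing PDE4 endogenously. Compounds tested up to 22.9 uM final; 100 uM RO 20-1724 reference.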
A general note: Quantitative high-throughput screening tests each substance at several concentrations.

The nature of experiment [8]: qHTS Assay for Lipid Storage Modulators (AID 1519; calls by dose curve). As to conditions: Drosophila S3 cells, BODIPY lipid droplet/cell ratio, laser cytometry, cells loaded with oleic acid; for activity change, negative = inhibition: at 57.5 µM (top of the series). The gist of the method: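 Cells seeded at 5,000 per well were treated with compounds over a concentration series and loaded with oleic acid (400 uM, as added). Lipid droplet fluorescence (488 nm excitation, 500-530 nm channel) was read by laser-scanning cytometry and normalized to 20 uM Triacsin C.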

Experiment [9] addresses Dual specificity protein kinase CLK4 (Homo sapiens) (UniProt Q9HAZ1). The experiment in a line: qHTS Assay for Inhibitors of CDC-like Kinase 4 (Kinase-Glo Assay) (AID 1770). Further: on the % scale 0 is the no-effect control and ±100 the full control effect; nearly all actives have a fitted effect of over 65% in size. As to conditions: recombinant Clk4, Kinase-Glo ATP depletion luminescence; series mostly up to 66.7 µM. In outline:
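Clk4 25 nM, RS peptide 100 uM, ATP 1 uM, pH 7.5 Tris, 10 mM MgCl2, 2.5 mM DTT; 4.5 h RT; ATP depletion read by Kinase-Glo luminescence.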

Experiment [10] shares this target. The experiment in a line: qHTS Assay for Inhibitors of CDC-like Kinase 4 (ADP-Glo Assay) (AID 1771). Further: on the % scale 0 is the no-effect control and ±100 the full control effect; nearly all actives have a fitted effect of over 70% in size. Conditions: recombinant CLK4, ADP-Glo luminescence; series mostly up to 80 µM. In outline: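 Clk4 (25 nM) was incubated 1 hr at room temperature with 100 uM RS repeat peptide and 1 uM ATP in buffer with 2 mM MgCl2, 0.5 mM EGTA, 2.5 mM DTT. ADP formed was quantified by ADP-Glo luminescence.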

Experiment [11] has the same target. The experiment in a line: qHTS Assay for Inhibitors of CDC-like Kinase 4 (ADP-FP Assay) (AID 1795). Further: on the % scale 0 is the no-effect control and ±100 the full control effect; nearly all actives have a fitted effect of over 60% in size. Conditions: Transcreener ADP fluorescence polarization; series mostly up to 50 µM. The gist of the method: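 Kinase activity was followed as ADP output, converted from fluorescence polarization with a calibration curve. Reactions ran one hour at low ATP (1 uM) with RS peptide substrate.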

Experiment [12] deals with Ubiquitin carboxyl-terminal hydrolase 1 (Homo sapiens) (UniProt O94782). The experiment is described as follows: Inhibitors of USP1/UAF1: Pilot qHTS (AID 504865).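 Further: rhodamine fluorescence freed from ubiquitin-rhodamine substrate followed over time; top concentration of the series differs between compounds; on the % scale 0 is the no-effect control and ±100 the full control effect; nearly all actives have a fitted effect of over 35% in size.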 As to conditions: purified USP1/UAF1, Ub-rhodamine cleavage fluorescence; series mostly up to 54.9 µM. In outline:
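Enzyme-free wells gave the negative control, while test wells held 1nM USP1/UAF1 preincubated with compound for 15 min at room temperature. Ub-Rho at 150nM final started the reaction, and fluorescence at 480/540 nm was recorded kinetically.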

Experiment [13] is described as follows: Primary qHTS for small molecule stabilizers of the endoplasmic reticulum resident proteome: Secreted ER Calcium Modulated Protein (SERCaMP) assay (AID 1508630). Further: on the % scale 0 is the no-effect control and ±100 the full control effect. Conditions: SH-SY5Y GLuc-SERCaMP (Gaussia luciferase released on ER calcium loss) secretion, thapsigargin, luminescence; series mostly up to 38.4 µM. In outline: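 GLuc-SERCaMP-expressing SH-SY5Y cells, pretreated 16 h with compound, are challenged with thapsigargin to empty ER calcium stores; after 4 h, coelenterazine is added directly to the medium and luminescence is imaged.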

Experiment [14] is described as follows: Stat Signaling Pathway (AID 446; active means well fitted curve in either direction with a large enough effect, not every such curve was filed as active). Conditions: ME-180 SIE beta-lactamase reporter, IL-6 stimulated, 5 h; at 7.69 µM (top of the series) unless noted. The gist of the method:
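Reporter line: ME-180 cervical carcinoma, SIE-beta-lactamase. Treatment: compound with 40 pM IL-6, 5 hrs, 37 C, in low-serum OPTI-MEM with 10 mM HEPES pH 7.3. Detection: 460/530 nm fluorescence.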

Experiment [15] concerns the target Cytochrome P450 3A4 (Homo sapiens) (UniProt P08684). The experiment in a line: qHTS Assay for Activators of Cytochrome P450 3A4 (AID 885). Further: nearly all actives have a fitted effect of over 65% in size. Conditions: recombinant CYP3A4, Luciferin-PPXE luminescence, 60 min; series mostly up to 57.1 µM. The gist of the method: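 Signal was normalized against complete inhibition by 57 uM ketoconazole. The reaction used 20nM CYP3A4 with 25uM Luciferin-PPXE, 10-min compound preincubation and a 60-min NADPH-supported step at RT.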

The target is the same in experiment [16]. The experiment in a line: qHTS Assay for Inhibitors and Substrates of Cytochrome P450 3A4 (AID 884). Further: potency means the concentration at half of the fitted maximal effect; nearly all actives have a fitted effect of over 50% in size. Conditions: recombinant CYP3A4, Luciferin-PPXE luminescence; series mostly up to 57.1 µM. In outline:
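20 nM human CYP3A4 with 25 uM Luciferin-PPXE (at KM) in 200 mM KPO4, preincubated 10 min with compound; NADPH regeneration started a 60 min RT reaction. Luciferin detected by luminescence, normalized to 57 uM ketoconazole as full inhibition.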

In experiment [17] the target is Cytochrome P450 2C19 (Homo sapiens) (UniProt P33261). The experiment in a line: qHTS Assay for Inhibitors and Substrates of Cytochrome P450 2C19 (AID 899). Further: potency means the concentration at half of the fitted maximal effect; nearly all actives have a fitted effect of over 60% in size. Conditions: recombinant CYP2C19, luciferin-H EGE luminescence; series mostly up to 57.1 µM. The gist of the method:
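In 50mM KPO4, the reaction held 5nM enzyme and KM-level (10uM) Luciferin-H EGE; it ran 60 min at 37C after NADPH regeneration and a 10 min compound preincubation. Luminescence values were scaled to 57uM ketoconazole as complete inhibition.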

Experiment [18] in a line: qHTS Assay for Identification of Small Molecule Agonists for Hypoxia Response Element Signaling Pathway (AID 914; active means well fitted activation curve with a large enough effect in the signal ratio, with a control signal flat, not every such curve was filed as active; the % refers to the signal ratio; further: potency means the concentration at half of the fitted maximal effect). As to conditions: ME-180 (cervical carcinoma) HRE-bla reporter, beta-lactamase ratio, CoCl2, 17 h; activation: stronger effect = higher value. In outline:
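Reporter activity (beta-lactamase, CCF4 460nm/530nm ratio) in HRE-bla ME-180 cells is recorded after 17 h compound exposure with EC50 CoCl2 at 37 degrees Celsius. AC50 values come from titration data.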

Where [19] appears, read: measured here: cell count channel max response.
Setting [20] is: measured here: lipid channel max response.

Structures are written as SMILES. Results filed as inconclusive are left out. Calls of active or inactive are those of the source. Unless noted, the call rests on the fitted dose curve; in most records, active means well fitted curve in the direction sought with a large enough effect; inconclusive means small, poorly fitted or top-dose-only effect, or another doubt; inactive means no such curve, though single readings can be large; an effect the other way counts as inactive or inconclusive.

Sequence of Cytochrome P450 3A4 (Homo sapiens) (P08684 whole entry, looked up): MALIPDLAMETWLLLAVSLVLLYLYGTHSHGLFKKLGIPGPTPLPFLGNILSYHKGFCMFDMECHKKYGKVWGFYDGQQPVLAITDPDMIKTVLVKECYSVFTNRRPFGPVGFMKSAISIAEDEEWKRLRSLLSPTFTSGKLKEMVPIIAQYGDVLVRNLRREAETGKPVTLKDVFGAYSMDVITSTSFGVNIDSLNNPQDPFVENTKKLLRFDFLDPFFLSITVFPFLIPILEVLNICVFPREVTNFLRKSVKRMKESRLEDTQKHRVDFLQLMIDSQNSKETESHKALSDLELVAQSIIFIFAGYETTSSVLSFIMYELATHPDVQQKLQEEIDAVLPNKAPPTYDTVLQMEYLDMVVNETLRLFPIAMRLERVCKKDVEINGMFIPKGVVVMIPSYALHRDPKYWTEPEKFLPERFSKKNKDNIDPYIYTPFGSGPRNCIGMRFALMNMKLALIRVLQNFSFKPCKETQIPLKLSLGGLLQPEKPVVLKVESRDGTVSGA
Sequence of Glucocorticoid receptor (Homo sapiens) (P04150 whole entry, looked up, the tested form may be a part): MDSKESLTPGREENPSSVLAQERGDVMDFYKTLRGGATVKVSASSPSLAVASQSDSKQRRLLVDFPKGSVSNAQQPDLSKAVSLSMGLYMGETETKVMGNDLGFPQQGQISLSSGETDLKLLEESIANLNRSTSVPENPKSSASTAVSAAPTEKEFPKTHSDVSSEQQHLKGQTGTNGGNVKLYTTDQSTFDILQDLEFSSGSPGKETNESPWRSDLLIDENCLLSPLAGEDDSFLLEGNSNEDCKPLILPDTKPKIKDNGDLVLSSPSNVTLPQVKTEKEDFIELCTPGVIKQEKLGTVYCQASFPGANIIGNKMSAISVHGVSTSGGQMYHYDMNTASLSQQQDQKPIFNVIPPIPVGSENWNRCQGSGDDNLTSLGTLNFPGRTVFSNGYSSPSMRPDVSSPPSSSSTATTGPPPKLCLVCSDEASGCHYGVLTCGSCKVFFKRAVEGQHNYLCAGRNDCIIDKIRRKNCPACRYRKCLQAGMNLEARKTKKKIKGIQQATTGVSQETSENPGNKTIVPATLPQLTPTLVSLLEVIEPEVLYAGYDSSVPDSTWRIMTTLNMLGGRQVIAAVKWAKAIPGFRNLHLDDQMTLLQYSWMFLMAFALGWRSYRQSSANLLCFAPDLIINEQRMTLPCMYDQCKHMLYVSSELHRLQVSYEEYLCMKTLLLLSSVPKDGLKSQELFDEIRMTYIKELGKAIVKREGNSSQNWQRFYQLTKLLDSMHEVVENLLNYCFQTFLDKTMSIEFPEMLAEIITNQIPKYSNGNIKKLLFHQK
Sequence of 3',5'-cyclic-AMP phosphodiesterase 4B (Homo sapiens) (Q07343 whole entry, looked up): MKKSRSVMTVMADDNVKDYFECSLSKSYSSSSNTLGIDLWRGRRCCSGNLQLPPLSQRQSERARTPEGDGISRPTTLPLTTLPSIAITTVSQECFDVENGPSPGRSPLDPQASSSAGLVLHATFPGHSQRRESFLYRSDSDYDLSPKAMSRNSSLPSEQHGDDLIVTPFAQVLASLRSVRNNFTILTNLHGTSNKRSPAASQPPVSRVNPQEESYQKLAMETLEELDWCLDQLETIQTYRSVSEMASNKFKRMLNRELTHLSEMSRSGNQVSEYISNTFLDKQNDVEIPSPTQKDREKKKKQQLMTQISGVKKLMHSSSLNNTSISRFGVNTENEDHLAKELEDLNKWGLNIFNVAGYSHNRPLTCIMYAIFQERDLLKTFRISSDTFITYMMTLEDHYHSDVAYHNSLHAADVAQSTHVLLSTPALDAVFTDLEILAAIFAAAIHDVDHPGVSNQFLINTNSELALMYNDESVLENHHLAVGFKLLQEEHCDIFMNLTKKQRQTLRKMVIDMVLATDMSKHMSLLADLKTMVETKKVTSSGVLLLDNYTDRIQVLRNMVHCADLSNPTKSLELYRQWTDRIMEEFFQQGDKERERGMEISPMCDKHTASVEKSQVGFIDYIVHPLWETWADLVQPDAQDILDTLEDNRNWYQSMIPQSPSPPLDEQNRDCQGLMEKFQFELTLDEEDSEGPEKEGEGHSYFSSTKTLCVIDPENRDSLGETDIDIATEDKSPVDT
Sequence of Dual specificity protein kinase CLK4 (Homo sapiens) (Q9HAZ1 whole entry, looked up): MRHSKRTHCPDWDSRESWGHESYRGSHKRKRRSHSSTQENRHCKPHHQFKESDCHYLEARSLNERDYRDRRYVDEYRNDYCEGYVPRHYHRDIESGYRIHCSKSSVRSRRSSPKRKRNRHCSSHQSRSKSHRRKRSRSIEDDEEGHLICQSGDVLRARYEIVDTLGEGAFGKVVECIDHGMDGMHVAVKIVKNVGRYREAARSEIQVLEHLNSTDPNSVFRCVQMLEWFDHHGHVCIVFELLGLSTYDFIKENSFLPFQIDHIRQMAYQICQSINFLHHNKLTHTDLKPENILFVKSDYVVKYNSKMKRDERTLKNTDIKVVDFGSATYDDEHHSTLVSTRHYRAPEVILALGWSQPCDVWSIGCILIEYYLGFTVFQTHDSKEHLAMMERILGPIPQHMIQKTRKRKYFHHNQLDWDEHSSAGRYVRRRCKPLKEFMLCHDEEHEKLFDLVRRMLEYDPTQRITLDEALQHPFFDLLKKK
Sequence of Ubiquitin carboxyl-terminal hydrolase 1 (Homo sapiens) (O94782 whole entry, looked up): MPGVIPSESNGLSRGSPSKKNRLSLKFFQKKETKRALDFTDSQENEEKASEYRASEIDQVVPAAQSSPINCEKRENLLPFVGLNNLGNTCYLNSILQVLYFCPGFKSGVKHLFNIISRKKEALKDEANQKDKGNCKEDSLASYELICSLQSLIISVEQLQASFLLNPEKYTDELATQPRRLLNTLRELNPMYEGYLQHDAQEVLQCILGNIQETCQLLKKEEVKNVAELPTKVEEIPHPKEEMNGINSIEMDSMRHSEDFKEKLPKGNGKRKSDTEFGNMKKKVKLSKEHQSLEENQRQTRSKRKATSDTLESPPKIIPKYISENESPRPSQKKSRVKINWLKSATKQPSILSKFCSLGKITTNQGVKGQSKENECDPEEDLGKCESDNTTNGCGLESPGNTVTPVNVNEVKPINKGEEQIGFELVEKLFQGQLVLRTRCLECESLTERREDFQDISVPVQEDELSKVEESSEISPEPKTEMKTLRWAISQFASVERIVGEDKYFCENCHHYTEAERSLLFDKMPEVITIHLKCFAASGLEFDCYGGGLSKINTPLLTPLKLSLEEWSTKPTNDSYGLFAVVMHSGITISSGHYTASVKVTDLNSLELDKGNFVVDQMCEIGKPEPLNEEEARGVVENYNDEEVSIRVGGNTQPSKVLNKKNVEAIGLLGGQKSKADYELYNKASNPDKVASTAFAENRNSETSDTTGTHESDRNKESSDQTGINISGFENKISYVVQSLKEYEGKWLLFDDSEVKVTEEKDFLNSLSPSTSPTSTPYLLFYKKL
Sequence of Lysosomal acid glucosylceramidase (Homo sapiens) (P04062 whole entry, looked up): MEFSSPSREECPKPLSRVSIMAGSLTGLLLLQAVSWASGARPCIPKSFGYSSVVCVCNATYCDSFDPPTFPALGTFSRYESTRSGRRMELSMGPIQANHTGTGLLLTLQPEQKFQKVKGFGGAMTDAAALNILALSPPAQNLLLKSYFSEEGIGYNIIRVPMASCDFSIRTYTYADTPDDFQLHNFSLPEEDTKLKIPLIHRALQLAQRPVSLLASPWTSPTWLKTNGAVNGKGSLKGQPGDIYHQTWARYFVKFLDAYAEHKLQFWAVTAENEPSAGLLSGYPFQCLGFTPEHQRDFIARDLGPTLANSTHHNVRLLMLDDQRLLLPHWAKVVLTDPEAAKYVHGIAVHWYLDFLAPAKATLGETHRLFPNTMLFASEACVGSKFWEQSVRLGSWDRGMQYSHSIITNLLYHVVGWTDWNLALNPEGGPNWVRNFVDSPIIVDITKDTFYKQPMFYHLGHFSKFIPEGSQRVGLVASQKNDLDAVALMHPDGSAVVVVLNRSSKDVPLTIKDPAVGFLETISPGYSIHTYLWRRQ
Sequence of Cytochrome P450 2C19 (Homo sapiens) (P33261 whole entry, looked up): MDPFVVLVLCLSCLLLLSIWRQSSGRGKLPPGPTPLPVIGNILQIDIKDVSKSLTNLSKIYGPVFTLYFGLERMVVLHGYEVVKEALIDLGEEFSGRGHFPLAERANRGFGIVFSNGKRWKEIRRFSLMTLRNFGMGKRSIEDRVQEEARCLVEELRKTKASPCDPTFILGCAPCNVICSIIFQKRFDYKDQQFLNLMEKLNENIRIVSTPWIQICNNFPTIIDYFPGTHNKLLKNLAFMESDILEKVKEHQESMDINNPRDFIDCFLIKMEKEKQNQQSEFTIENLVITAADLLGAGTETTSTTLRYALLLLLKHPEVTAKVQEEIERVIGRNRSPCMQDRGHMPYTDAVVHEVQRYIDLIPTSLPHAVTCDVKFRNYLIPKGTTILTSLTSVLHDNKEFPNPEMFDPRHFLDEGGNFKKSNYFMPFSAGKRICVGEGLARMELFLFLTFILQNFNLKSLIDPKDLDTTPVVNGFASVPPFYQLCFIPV

For the compound `CN(C)Cc1ccccc1-c1nc(NC2CCNCC2)c2ccccc2n1`, the Potency in experiment [1] is > 11.4 µM (inactive); in experiment [4], > 46 µM (inactive); in [5] it was > 46 µM (inactive). Also, the activity change, negative = inhibition in experiment [2] was 24.8% (inactive); in experiment [3], -15% (inactive); in experiment [8] it was 2.42% (inactive). In [6], the compound was classed as inactive. For the same compound, the Potency entry in experiment [7], in [9], in experiment [10], in experiment [11], in [12] and in [13] was “inactive” each time. The max response was determined as 8.01% in [8] (setting [19]) and 7.24% in [8] (setting [20]).

As to `CN1CCN(c2ncc3ncc(=O)n(C4CC4)c3n2)CC1`, the Potency in experiment [1] is > 11.4 µM (inactive); in [5], > 46 µM (inactive). The activity change, negative = inhibition was -15.2% (inactive) in experiment [2] and -0.747% (inactive) in [8]. In addition, the activity, negative = inhibition in experiment [14] was -9.77% (inactive). Further, the compound was called inactive in [6]. The Potency entry in experiment [7], in experiment [9], in [10], in experiment [11], in experiment [12] and in experiment [13] was “inactive” each time. Further, the max response in [8] (setting [19]) was -13.5%; in experiment [8] (setting [20]), -12.9%.

As to `COc1ccc(-c2nc3cnc(Nc4cccc(OC)c4)nc3n(C[C@H]3CCCO3)c2=O)cc1`, the Potency in experiment [1] was > 11.4 µM (inactive); in experiment [4], > 9.22 µM (inactive); in experiment [5] it was > 46 µM (inactive). For the same compound, the activity change, negative = inhibition was -24.6% (inactive) in experiment [2], -19.9% (inactive) in experiment [3] and -4.84% (inactive) in [8]. In experiment [14], the activity, negative = inhibition was 16.7% (inactive). The compound was classed as inactive in experiment [6]. Further, the Potency result in experiment [7], in experiment [15], in [9], in experiment [10], in [11] and in experiment [12] was “inactive” throughout. In [13], the Potency result is “inactive”. The values for the max response in [8] (setting [19]) and in experiment [8] (setting [20]) were -7.08% and -12.2%, respectively.

`Clc1ccccc1-c1cncnc1NCc1cccs1`: the Potency is > 11.4 µM (inactive) in experiment [1]; > 46 µM (inactive) in experiment [4]; > 46 µM (inactive) in [5]; 0.501 µM (active) in experiment [16]; 1.58 µM (active) in experiment [17]. For the same compound, the values for the activity change, negative = inhibition in experiment [2] and in experiment [8] were -10.1% (inactive) and 4.06% (inactive), respectively. In experiment [14], the activity, negative = inhibition is -9.78% (inactive). The result in [6] was inactive. Also, the Potency entry in experiment [15], in [9], in experiment [10], in [11] and in experiment [13] was “inactive” throughout. Moreover, the max response in experiment [8] (setting [19]) is 21%; in experiment [8] (setting [20]), 23.3%.

As to `COCCn1c(=O)c(-c2ccc(F)cc2)nc2cnc(OC)nc21`, the Potency in [1] is > 11.4 µM (inactive); in experiment [4] it was > 9.22 µM (inactive); in [5], > 46 µM (inactive). Besides, the activity change, negative = inhibition in [2] was -3.31% (inactive); in experiment [3], 15.2% (inactive); in experiment [8], 4.45% (inactive). In addition, the activity, negative = inhibition in experiment [14] is -15% (inactive). Also, the compound was called inactive in experiment [6]. Moreover, the Potency result in [7], in experiment [9], in [10], in experiment [11] and in experiment [13] was “inactive” each time. Further, the max response in [8] (setting [19]) was determined as 6.98%; in [8] (setting [20]), 9.8%.

Take `Cn1cc(-c2nc3cnc(N4CCNCC4)nc3n(CCC#N)c2=O)c2ccccc21`: the Potency was > 11.4 µM (inactive) in experiment [1], > 9.22 µM (inactive) in [4], > 46 µM (inactive) in experiment [5] and 3.16 µM (active) in experiment [18]. The activity change, negative = inhibition in [2] was 14.5% (inactive); in experiment [3] it was 1.75% (inactive); in experiment [8] it was 1.65% (inactive). In [6], the compound was called inactive. Also, the Potency entry in experiment [7], in experiment [9], in experiment [10], in experiment [11], in experiment [12] and in experiment [13] was “inactive” in each case. Moreover, the values for the max response in experiment [8] (setting [19]) and in experiment [8] (setting [20]) were -3.78% and -5%, respectively.
